# Screens: PubChem, National Center for Advancing Translational Sciences (NCATS)
# This excerpt belongs to a sample that is enriched for hits.
# 12-LOX inh – inhibitors of human 12S-lipoxygenase ALOX12. P18054. purified 12hLO, xylenol orange hydroperoxide absorbance. Potency, µM (doses to about 108 µM), for the others: at the top dose activity change, negative = inhibition, actives largely listed as inhibitors. actives 1.1% (n = 580,000). AID 1671190; also: potency is read from the fitted curve at half-maximal effect
# Target sequence (P18054 whole entry, looked up): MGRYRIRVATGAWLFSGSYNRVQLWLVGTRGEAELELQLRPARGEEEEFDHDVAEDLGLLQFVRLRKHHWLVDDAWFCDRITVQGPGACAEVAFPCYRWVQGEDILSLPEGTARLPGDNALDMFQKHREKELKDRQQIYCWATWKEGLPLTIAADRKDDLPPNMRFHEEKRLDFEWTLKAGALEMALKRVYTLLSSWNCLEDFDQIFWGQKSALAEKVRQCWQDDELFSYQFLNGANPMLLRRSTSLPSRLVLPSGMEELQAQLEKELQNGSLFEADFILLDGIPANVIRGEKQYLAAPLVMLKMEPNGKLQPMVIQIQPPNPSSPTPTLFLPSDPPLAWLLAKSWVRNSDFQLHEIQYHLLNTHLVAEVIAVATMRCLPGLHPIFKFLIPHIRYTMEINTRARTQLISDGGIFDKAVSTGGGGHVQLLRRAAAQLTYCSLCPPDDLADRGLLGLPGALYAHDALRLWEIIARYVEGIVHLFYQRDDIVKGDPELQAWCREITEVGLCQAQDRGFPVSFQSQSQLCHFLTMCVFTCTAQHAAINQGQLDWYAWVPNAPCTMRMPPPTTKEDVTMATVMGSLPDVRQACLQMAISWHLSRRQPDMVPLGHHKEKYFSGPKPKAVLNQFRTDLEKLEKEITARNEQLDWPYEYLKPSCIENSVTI
#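 Purified human 12hLO (150 nM final) in 25 mM Hepes, 0.01% Triton X-100, pH 7.0 was preincubated 15 min at room temperature with compound. Then 40 uM arachidonic acid was added, 30 min. Hydroperoxide was read by Fe-XO absorbance ratio 573/405 nm.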
# IL-1B inflam inh – blocks inflammasome-driven IL-1 beta release. THP-1 LPS/ATP IL-1B secretion, AlphaLISA, 16 h; active compounds read low. actives 4.7% (n = 360,000). activity change, % at 57.5 µM. AID 743279; in the data active = activity change below about -50%; inconclusive = mostly about -30% to -49%
#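 Secreted IL-1B measured by AlphaLISA bead assay after 16 h compound exposure of THP-1 cells; compounds (final up to 57.5 uM) added 1 h before LPS (250 ng/mL) and ATP (1.25 mM) stimulation; lower signal means less secretion.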
# HT1080 IDH1KD tx – toxicity to HT-1080 IDH1 knockdown cells (counter line) | HT-1080 IDH1 knockdown viability, ATP luminescence, 48 h | Potency, µM (titrated, usually from 46.1 µM), inactives show top-dose activity, negative = toxicity, most hits filed as cytotoxic | actives 2% (n = 360,000);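 also: potency is read from the fitted curve at half-maximal effect; 0% = DMSO wells and -100% = cell-free medium wells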
#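 Assay cells: HT-1080 with IDH1 knockdown, 750 per well, RPMI/5% FBS. Exposure: 48 h at 37 °C following 2 h pre-incubation. Read: CellTiter-Glo luminescence; fitted concentration-response, curve class assigned.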
# DT40 TDP1 no CPT – qHTS for Inhibitors of human tyrosyl-DNA phosphodiesterase 1 (TDP1): qHTS in cells in absence of CPT; AID 686978, 2013; DT40 Tdp1-/- hTDP1 cells, no CPT, ATP luminescence, 48 h; Potency, µM (top dose mostly 46.2 µM), inactives show at the top dose activity change, negative = growth inhibition, usual class: inhibitors; actives 15% (n = 420,000); also: potency is read from the fitted curve at half-maximal effect; nearly all actives have a fitted effect of over 55% in size
#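 Stably hTDP1-transfected Tdp1-null chicken DT40 cells were treated with library compounds minus camptothecin and grown for at least 48 hr at 37 °C, after which cellular ATP was quantified by luminescence.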
# DT40 TDP1 CPT – DT40-hTDP1 cell growth loss with CPT | chicken DT40 Tdp1-/-;hTDP1 cells + 20 nM CPT, ATP luminescence, 48 h | Potency, µM (highest dose often 46.2 µM), without a hit: at the top dose activity change, negative = growth inhibition, most hits filed as inhibitors | actives 12% (n = 420,000) | AID 686979; also: potency is read from the fitted curve at half-maximal effect; nearly all actives have a fitted effect of over 55% in size
#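 Chicken DT40 Tdp1-/- cells complemented with human TDP1, 400 cells/well, exposed to compounds plus 20 nM camptothecin for at least 48 h at 37 C; viability read as ATP content by CellTiter-Glo luminescence.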
# HT1080-NT tox – kills 2HG-producing HT-1080-NT fibrosarcoma cells; HT-1080-NT fibrosarcoma viability, CellTiter-Glo ATP luminescence, 48 h; Potency, µM (top dose mostly 46.1 µM), inactives show at the top dose activity, negative = less viability, hits mostly cytotoxic; actives 1.6% (n = 360,000); AID 686970;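 also: NT is the 2HG producing partner of a matched IDH1 knockdown line; potency is read from the fitted curve at half-maximal effect; 0% = DMSO-treated cells and -100% = media-only wells without cells; nearly all actives have a fitted effect of over 55% in size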
#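 Luminescent CellTiter-Glo readout after 48 hours of compound exposure at 37 degrees C defined viability of HT-1080-NT cells. Activity was normalized to DMSO wells and cell-free media wells; concentration-response curves were fitted and assigned curve classes.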
# Active calls of the source: *; u = inconclusive; x = no result given; [ ] = remark or other dose. Unless noted, calls follow the shape of the dose curve; as a rule, active = well fitted curve in the direction sought with a large enough effect; inconclusive = small, poorly fitted or top-dose-only effect, or another doubt; inactive = no such curve, though single readings can be large; an effect the other way counts as inactive or inconclusive. Unless noted, % is scaled to controls: 0 for no effect and ±100 for the full control effect.
SMILES,12-LOX inh,IL-1B inflam inh,HT1080 IDH1KD tx,DT40 TDP1 no CPT,DT40 TDP1 CPT,HT1080-NT tox
S=C(NNc1ccnc2cc(Cl)ccc12)Nc1ccc(Cl)cc1Cl,u,-86.4*,-10.2%,3.66µM*,4.61µM*,u
O=C1N(c2ccccc2C(F)(F)F)OC1(Cc1ccccc1)c1ccccc1 (stereo not drawn),3.4%,-79.6*,-7.1%,u,-21.9%,-4.8%
CCn1c(CN2CCCCC2)nc2cc(NC(=O)c3ccc([N+](=O)[O-])cc3)ccc21,-5.6%,x,x,9.2µM*,9.2µM*,x
CC(C)CNC(=S)NC(=O)c1ccc(F)cc1,35.5µM*,0.8,-21.4%,u,18.4µM*,-4.3%
COc1ccc(OC)c(NC(=O)c2c(NC(=O)CNCc3ccco3)sc3c2CCC3)c1,0.0%,-9.8,9.9%,3.66µM*,-112.9%,8.3%
COc1ccc(-n2ncc3c(NCc4ccco4)ncnc32)cc1,31.6µM*,-4.8,6.8%,-14.4%,-6.6%,-6.4%
O=C1CC(c2ccccc2)N(C(=O)C2CC2)CCCN(C(=O)NCCc2ccccc2)CCN1 (stereo not drawn),29.9%,x,x,x,x,x
COc1cccc(C=O)c1OCCCOc1cccc2cccnc12,9.8%,14.0,u,20.6µM*,u,u
CCOC(=O)[C@H]1[C@H]2COc3ccc(Br)cc3[C@@H]2N2C(=O)N(c3ccc(F)cc3)C(=O)[C@@]12C,-6.9%,30.2,-3.4%,u,18.4µM*,-9.7%
O=C(NCC1CCCO1)c1ccccc1-c1nc(-c2ccccc2F)no1 (stereo not drawn),-7.3%,-7.7,-3.8%,4.8%,-25.9%,-2.3%
CCN(CC)C(=O)CCc1c(C)nn(-c2ccccc2)c1Oc1ccccc1,18.7%,x,x,x,x,x
c1ccc(Nc2cccc3c(Nc4ccccc4)cccc23)cc1,-7.6%,16.8,-7.1%,-27.1%,-22.3%,u
COc1c(Cl)cc(C(=O)Nc2cccc(-c3nc4ccccc4[nH]3)c2)cc1Cl,0.0%,x,x,23.1µM*,u,x
Cc1ccccc1CN1C(=O)c2ccccc2S(=O)c2ccc(C(=O)NCc3ccc(Cl)cc3)cc21 (stereo not drawn),-12.0%,x,x,u,u,x
Cc1ccc(NC(C)C(=O)Nc2sccc2C#N)cc1C (stereo not drawn),7.1%,x,x,x,x,x
CCn1nc(NC(=O)CC(C)C)c2cc3ccc(C)cc3nc21,-10.0%,1.6,-2.1%,u,29.1µM*,-1.6%
N#CC1=C(N)Oc2cc3ccccc3cc2C1c1cccnc1 (stereo not drawn),0.0%,-11.9,5.8µM*,7.31µM*,8.2µM*,6.51µM*
OCCNCc1cccc(OCc2ccc(Cl)cc2)c1,0.8%,-56.0*,u,u,u,u
CNC(=O)c1sc(N2N=C3/C(=C\c4ccccc4)CCCC3C2c2ccccc2)nc1C (stereo not drawn),-17.8%,-10.7,-2.2%,25.9µM*,u,-7.2%
O=C(CCc1ncc(-c2ccccc2)o1)NCc1ccc(C(=O)N2CCCC2)cc1,8.9%,x,x,x,x,x
Cc1ccc2nc(N/N=C/c3ccccc3F)nc(-c3ccccc3)c2c1,-3.5%,-52.6*,-0.7%,u,u,5.1%
Cc1coc2c(C)c3oc(=O)c(CCC(=O)NCCc4ccccc4)c(C)c3cc12,-13.8%,x,x,16.4µM*,13µM*,x
COc1ccc(C(=O)NC(C)c2nnc(SCc3ccc(Cl)c(Cl)c3)n2C)cc1 (stereo not drawn),3.98µM*,u,-25.9%,-21.4%,-23.7%,7.1%
CCN1CCN(c2ccc(NC(=O)c3ccc(F)cc3)cc2Cl)CC1,18.8%,0.0,7.7%,20.8%,8.0%,17.0%
O=[N+]([O-])c1cccc(COc2ccc(CN3CCCCC3)cc2)c1,10.9%,-11.9,-2.8%,23.1µM*,20.6µM*,-5.7%
SMILES,12-LOX inh,IL-1B inflam inh,HT1080 IDH1KD tx,DT40 TDP1 no CPT,DT40 TDP1 CPT,HT1080-NT tox
COc1cccc(-n2nnnc2SCC(=O)NCc2ccc3c(c2)OCO3)c1,-1.9%[57.4 µM],-0.5,-1.6%,-18.7%,u,-7.7%
Cc1[nH]c2ccccc2c1C(=O)CSc1nc2ncc(Cl)cc2[nH]1,-25.2%,30.2,u,u,13µM*,-12.0%
CN1CCN(C2=Cc3ccc(Cl)cc3Sc3ccc(F)cc32)CC1,-25.1%,-71.3*,u,20.6µM*,23.1µM*,u
COc1ccc(CCNC(=O)CSc2nnc(-c3cccc(C)c3)o2)cc1OC,-10.8%,-17.8,-0.5%,-1.7%,-23.6%,2.5%
COc1ccc2c(c1OC)C(=O)N1N=C(c3ccc(-c4ccccc4)cc3)CC21 (stereo not drawn),7.7%,-2.7,-1.7%,u,-16.3%,3.2%
O=C(Cc1ccc(OC(F)(F)F)cc1)N1CC(CNc2cccnc2)C2(C1)CN(c1ccccc1)C2 (stereo not drawn),2.1%,x,x,x,x,x
COc1ccccc1NC(=S)N(Cc1ccco1)Cc1cc2cc(C)cc(C)c2[nH]c1=O,u,20.2,u,10.3µM*,10.3µM*,u
CCOC(=O)c1c(C)oc2nc(C)nc(NCCCN3CCN(c4ccccc4OC)CC3)c12,-13.8%,x,x,23.1µM*,u,x
COc1cc2c(cc1OC)CN(CC(=O)Nc1ccc(Cl)cc1Cl)CC2,-0.2%,11.9,-8.8%,20.6µM*,20.6µM*,-12.3%
O=C(OCC(=O)N(Cc1ccccc1)Cc1ccccc1)c1ccc2ccccc2n1,13.5%,x,x,x,x,x
O=C(COC(=O)c1ccccc1)NC1CCCCCC1,-2.1%,11.5,-2.4%,-15.4%,-8.3%,-6.2%
NC(=O)C1CCN(C(=O)COC(=O)c2cc3ccccc3[nH]2)CC1,5.8%,x,x,x,x,x
CCNC(=O)c1ccccc1-c1nc(-c2ccccc2Cl)no1,0.0%,14.6,0.4%,18.4µM*,u,-7.9%
Cc1ccccc1-c1cc2nc(NCCN3CCCC3)n(C)c(=O)c2s1,-20.8%,-27.2,u,u,u,u
NS(=O)(=O)c1ccc(NC(=O)c2cc(-c3cc(Cl)ccc3O)n[nH]2)cc1,7.9%,-28.8,18.4µM*,u,-6.7%,u
C=CCOC(=O)C(C#N)c1nc2ccccc2nc1N1CCN(c2ccccc2)CC1 (stereo not drawn),-40.2%,x,x,x,x,x
CC(=O)c1cccc(OCCCOc2cccc3cccnc23)c1,65.7%,-23.1,-0.8%,16.4µM*,u,-19.0%
Cc1ccccc1-c1cc(C(=O)NCc2ccc(OC(F)(F)F)cc2)nn1CC1CC(c2cccc([N+](=O)[O-])c2)=NO1 (stereo not drawn),-2.9%,u,6.5%,18.4µM*,16.4µM*,2.8%
Cn1c(NC(=O)C[n+]2cc(-c3ccc(Cl)cc3)n3c2CCC3)cc(=O)n(C)c1=O,-14.8%,10.1,12.4%,u,-25.5%,u
CC(C)c1ccc(/C=C(\C#N)c2nc(-c3ccc(O)cc3)cs2)cc1,u,x,x,2.59µM*,3.26µM*,x
Cc1oc2ccc(O)c(CN3CCOCC3)c2c1C(=O)Nc1ccc(C(C)C)cc1,1.7%,x,x,16.4µM*,16.4µM*,x
